# In the supplement of paper PMC9262897, “Low-cost anti-mycobacterial drug discovery using engineered E. coli” (Nature Communications, 2022):
# Structures can show the parent of a compound that is named as a salt. ± gives the standard deviation of the averaged measurements.
# Columns and labels:
# Assay in all cases: growth (OD600 after 10 h); higher = more growth (less inhibition)
# [1] = test system: E. coli TESEC Alr+ wild-type control; settings: compound 0.1 mM; raw OD600 reference: median of DMSO wells 0.241, cell-free background 0.041
# Description: (§1)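 TESEC Mtb Alr E. coli, or the Alr+ wild-type control, in 384-well plates with Prestwick library compounds at 0.1 mM and 1% DMSO, across arabinose induction levels of 1E3 to 1E7 nM. Growth is read as OD600 after 10 h at 37 °C in triplicate biological replicates.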
# E. coli TESEC Mtb Alr [2] = settings: compound 0.1 mM
# Description: as §1
# E. coli TESEC Mtb Asd = settings: compound 0.1 mM
# Description: (§2)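 TESEC E. coli strains in which the native enzyme is deleted and replaced by arabinose-inducible Mtb Asd, DapB, CysH or TrpD, each grown in its selective medium. Strains were screened against the Prestwick library at 0.1 mM and 1% DMSO in 384-well format at low and high arabinose induction. Growth is read as OD600 after 10 h in triplicate.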
# E. coli TESEC Mtb DapB = settings: compound 0.1 mM
# Description: as §2
# [3] = test system: E. coli TESEC Alr+ wild-type control; settings: compound 0.1 mM; raw OD600 reference: median of DMSO wells 0.49, cell-free background 0.052
# Description: (§3)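 TESEC Mtb Alr E. coli (ΔaraC ΔtolC ΔentC Δalr ΔdadX, arabinose-inducible Mtb Alr) or the Alr+ wild-type control strain, grown in defined M9-fructose medium without D-alanine in 96-well plates with Prestwick library compounds at 0.1 mM and 1% DMSO. Low Alr induction is 0.1 µM arabinose and high induction is 10 mM arabinose.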
# E. coli TESEC Mtb Alr [4] = settings: compound 0.1 mM; remark: listed apart in the source
# Description: as §3
# [5] = arabinose 1000 nM, raw OD600 reference: median of DMSO wells 0.294, cell-free background 0.041
# [6] = arabinose 10000 nM, raw OD600 reference: median of DMSO wells 0.264, cell-free background 0.041
# [7] = arabinose 100000 nM, raw OD600 reference: median of DMSO wells 0.201, cell-free background 0.041
# [8] = arabinose 1000000 nM, raw OD600 reference: median of DMSO wells 0.193, cell-free background 0.041
# [9] = arabinose 10000000 nM, raw OD600 reference: median of DMSO wells 0.146, cell-free background 0.041
# [10] = arabinose induction (level): High, raw OD600 reference: median of DMSO wells 0.331, cell-free background 0.041
# [11] = arabinose induction (level): Low, raw OD600 reference: median of DMSO wells 0.417, cell-free background 0.041
# [12] = arabinose induction (level): High, raw OD600 reference: median of DMSO wells […], cell-free background 0.041
# [13] = arabinose induction (level): Low, raw OD600 reference: median of DMSO wells 0.227, cell-free background 0.041
# [14] = arabinose 100 nM, raw OD600 reference: median of DMSO wells 0.413, cell-free background 0.052
# [15] = arabinose 10000000 nM, raw OD600 reference: median of DMSO wells […], cell-free background 0.052
SMILES,growth [1],growth (E. coli TESEC Mtb Alr [2]; [5]),growth (E. coli TESEC Mtb Alr [2]; [6]),growth (E. coli TESEC Mtb Alr [2]; [7]),growth (E. coli TESEC Mtb Alr [2]; [8]),growth (E. coli TESEC Mtb Alr [2]; [9]),growth (E. coli TESEC Mtb Asd; [10]),growth (E. coli TESEC Mtb Asd; [11]),growth (E. coli TESEC Mtb DapB; [12]),growth (E. coli TESEC Mtb DapB; [13]),growth [3],growth (E. coli TESEC Mtb Alr [4]; [14]),growth (E. coli TESEC Mtb Alr [4]; [15])
"CC(C)NCC(O)c1ccc(O)c(O)c1 (single isomer, unassigned; (+)) [(+)-Isoproterenol (+)-bitartrate salt]",0.211 ± 0.0042,0.274 ± 0.02,0.2493 ± 0.0013,0.18 ± 0.015,0.149 ± 0.0077,0.137 ± 0.0022,0.328 ± 0.028,0.468 ± 0.034,0.2017 ± 0.0019,0.199 ± 0.0075,0.497 ± 0.044,0.412 ± 0.013,0.326 ± 0.021
CC(C)n1c(/C=C/C(O)CC(O)CC(=O)O)c(-c2ccc(F)cc2)c2ccccc21 (configuration not stated) [Fluvastatin sodium salt],0.165 ± 0.0024,0.247 ± 0.017,0.192 ± 0.0063,0.187 ± 0.015,0.0938 ± 0.0088,0.157 ± 0.0043,0.216 ± 0.066,0.32 ± 0.052,0.17 ± 0.0096,0.199 ± 0.02,0.401 ± 0.012,0.394 ± 0.03,0.235 ± 0.0099
CCCCCCCN(CC)CCCC(O)c1ccc(NS(C)(=O)=O)cc1 (configuration not stated) [Ibutilide fumarate],0.219 ± 0.041,0.298 ± 0.013,0.268 ± 0.01,0.183 ± 0.02,0.158 ± 0.0044,0.137 ± 0.001,0.271 ± 0.022,0.44 ± 0.022,0.197 ± 0.027,0.243 ± 0.019,0.55 ± 0.095,0.408 ± 0.0059,0.313 ± 0.016
C#C[C@]1(O)CC[C@H]2[C@@H]3CCC4=C(CCC(=O)C4)[C@H]3CC[C@@]21C [Norethynodrel],0.133 ± 0.013,0.142 ± 0.0092,0.107 ± 0.0051,0.157 ± 0.0071,0.0575 ± 0.0014,0.089 ± 0.0065,0.128 ± 0.016,0.13 ± 0.006,0.149 ± 0.0054,0.17 ± 0.01,0.355 ± 0.005,0.399 ± 0.0064,0.17 ± 0.018
O=C(C1CCCCC1)N1CC(=O)N2CCc3ccccc3C2C1 (configuration not stated) [Praziquantel],0.207 ± 0.0042,0.251 ± 0.0052,0.237 ± 0.015,0.214 ± 0.021,0.167 ± 0.01,0.141 ± 0.0052,0.391 ± 0.074,0.278 ± 0.026,0.174 ± 0.0068,0.21 ± 0.027,0.447 ± 0.019,0.382 ± 0.0029,0.37 ± 0.025
CC(C)Cc1ccc([C@H](C)C(=O)O)cc1 [S-(+)-ibuprofen],0.236 ± 0.012,0.269 ± 0.013,0.24 ± 0.006,0.166 ± 0.0055,0.194 ± 0.0082,0.129 ± 0.0024,0.262 ± 0.015,0.311 ± 0.0056,0.196 ± 0.014,0.18 ± 0.016,0.615 ± 0.082,0.402 ± 0.012,0.329 ± 0.004
C[C@@H]1CN(c2c(F)c(N)c3c(=O)c(C(=O)O)cn(C4CC4)c3c2F)C[C@H](C)N1 [Sparfloxacin],0.0414 ± 0.0019,0.0409 ± 0.0011,0.0398 ± 0.0002,0.0433 ± 0.0046,0.04 ± 0.00078,0.04067 ± 0.00038,0.04863 ± 0.0004,0.0462 ± 0.0031,0.0488 ± 0.00061,0.04823 ± 0.00038,0.0553 ± 0.0029,0.0536 ± 0.0018,0.051 ± 0.00046
NCCc1cc[nH]n1 [Betazole hydrochloride],0.25 ± 0.0071,0.254 ± 0.06,0.259 ± 0.014,0.2 ± 0.03,0.1943 ± 0.00064,0.14 ± 0.0021,0.279 ± 0.0079,0.379 ± 0.081,0.215 ± 0.021,0.254 ± 0.052,0.494 ± 0.066,0.408 ± 0.013,0.305 ± 0.067
COCCOC(=O)C1=C(C)NC(C)=C(C(=O)OC(C)C)C1c1cccc([N+](=O)[O-])c1 (configuration not stated) [Nimodipine],0.18 ± 0.017,0.176 ± 0.062,0.0601 ± 0.0043,0.154 ± 0.0027,0.0632 ± 0.0037,0.08053 ± 0.00035,0.274 ± 0.024,0.487 ± 0.0068,0.169 ± 0.016,0.197 ± 0.037,0.325 ± 0.004,0.404 ± 0.025,0.0716 ± 0.011
CC(COc1ccccc1)NC(C)C(O)c1ccc(O)cc1 (configuration not stated) [Isoxsuprine hydrochloride],0.224 ± 0.0098,0.29 ± 0.014,0.256 ± 0.003,0.183 ± 0.011,0.156 ± 0.0029,0.157 ± 0.0078,0.25 ± 0.081,0.402 ± 0.079,0.202 ± 0.042,0.271 ± 0.028,0.5 ± 0.066,0.413 ± 0.0062,0.34 ± 0.02
CCN1CCC[C@H]1CNC(=O)c1c(O)c(Cl)cc(Cl)c1OC [Raclopride],0.173 ± 0.014,0.16 ± 0.01,0.148 ± 0.017,0.14 ± 0.014,0.107 ± 0.0082,0.172 ± 0.0058,0.13 ± 0.013,0.133 ± 0.014,0.173 ± 0.013,0.166 ± 0.019,0.391 ± 0.075,0.395 ± 0.038,0.175 ± 0.027
CCOC(=O)C(C)(C)Oc1ccc(Cl)cc1 [Clofibrate],0.237 ± 0.0033,0.287 ± 0.0062,0.268 ± 0.0049,0.19 ± 0.013,0.194 ± 0.0078,0.137 ± 0.0052,0.279 ± 0.041,0.415 ± 0.043,0.19 ± 0.015,0.236 ± 0.041,0.609 ± 0.065,0.4111 ± 0.0031,0.325 ± 0.0033
"C[C@H]1C[C@@H]2[C@H]([C@@H](O)C[C@@]3(C)[C@H]2CC[C@]3(O)C(=O)CO)[C@@]2(C)C=CC(=O)C=C12 [Methylprednisolone, 6-alpha]",0.202 ± 0.0042,0.254 ± 0.013,0.243 ± 0.0096,0.1512 ± 0.0011,0.116 ± 0.0032,0.134 ± 0.0027,0.259 ± 0.024,0.475 ± 0.018,0.175 ± 0.0055,0.213 ± 0.023,0.459 ± 0.028,0.431 ± 0.0047,0.295 ± 0.021
"CC(O)(P(=O)(O)O)P(=O)(O)O [Etidronic acid, disodium salt]",0.261 ± 0.021,0.331 ± 0.0087,0.275 ± 0.0062,0.20943 ± 0.00012,0.184 ± 0.0041,0.159 ± 0.003,0.474 ± 0.015,0.426 ± 0.068,0.216 ± 0.003,0.26 ± 0.015,0.578 ± 0.046,0.415 ± 0.021,0.261 ± 0.056
